Columns and labels:
[1] = target: T1, Ephrin type-B receptor 1 (Homo sapiens) (UniProt P54762); conditions: at 10 µM
T1 sequence (whole entry): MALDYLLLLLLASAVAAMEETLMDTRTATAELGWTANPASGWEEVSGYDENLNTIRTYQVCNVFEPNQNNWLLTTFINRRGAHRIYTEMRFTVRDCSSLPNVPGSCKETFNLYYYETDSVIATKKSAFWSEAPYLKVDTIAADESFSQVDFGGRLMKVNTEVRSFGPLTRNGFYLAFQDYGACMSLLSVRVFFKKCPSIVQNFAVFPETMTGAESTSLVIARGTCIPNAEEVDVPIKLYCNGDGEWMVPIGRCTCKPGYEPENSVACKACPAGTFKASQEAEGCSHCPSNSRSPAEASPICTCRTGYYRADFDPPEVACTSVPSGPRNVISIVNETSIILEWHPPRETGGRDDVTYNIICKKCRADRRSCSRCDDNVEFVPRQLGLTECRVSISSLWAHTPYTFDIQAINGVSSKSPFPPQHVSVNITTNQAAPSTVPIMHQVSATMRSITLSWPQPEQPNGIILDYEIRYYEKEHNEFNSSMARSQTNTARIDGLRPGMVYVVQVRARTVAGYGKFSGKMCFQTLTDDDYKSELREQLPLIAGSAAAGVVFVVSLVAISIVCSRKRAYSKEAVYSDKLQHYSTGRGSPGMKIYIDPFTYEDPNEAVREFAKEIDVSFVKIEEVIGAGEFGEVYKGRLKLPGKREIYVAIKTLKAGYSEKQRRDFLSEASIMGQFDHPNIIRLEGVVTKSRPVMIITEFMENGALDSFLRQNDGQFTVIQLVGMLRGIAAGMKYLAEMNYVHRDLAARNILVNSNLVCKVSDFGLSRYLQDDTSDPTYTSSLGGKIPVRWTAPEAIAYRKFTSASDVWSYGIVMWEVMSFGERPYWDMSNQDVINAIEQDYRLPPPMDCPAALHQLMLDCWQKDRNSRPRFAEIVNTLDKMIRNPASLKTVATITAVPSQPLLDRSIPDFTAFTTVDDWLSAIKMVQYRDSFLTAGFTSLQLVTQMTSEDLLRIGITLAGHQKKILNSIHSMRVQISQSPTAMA

[2] = target: T2, Ephrin type-B receptor 2 (Homo sapiens) (UniProt P29323); conditions: at 1 µM
T2 sequence (whole entry): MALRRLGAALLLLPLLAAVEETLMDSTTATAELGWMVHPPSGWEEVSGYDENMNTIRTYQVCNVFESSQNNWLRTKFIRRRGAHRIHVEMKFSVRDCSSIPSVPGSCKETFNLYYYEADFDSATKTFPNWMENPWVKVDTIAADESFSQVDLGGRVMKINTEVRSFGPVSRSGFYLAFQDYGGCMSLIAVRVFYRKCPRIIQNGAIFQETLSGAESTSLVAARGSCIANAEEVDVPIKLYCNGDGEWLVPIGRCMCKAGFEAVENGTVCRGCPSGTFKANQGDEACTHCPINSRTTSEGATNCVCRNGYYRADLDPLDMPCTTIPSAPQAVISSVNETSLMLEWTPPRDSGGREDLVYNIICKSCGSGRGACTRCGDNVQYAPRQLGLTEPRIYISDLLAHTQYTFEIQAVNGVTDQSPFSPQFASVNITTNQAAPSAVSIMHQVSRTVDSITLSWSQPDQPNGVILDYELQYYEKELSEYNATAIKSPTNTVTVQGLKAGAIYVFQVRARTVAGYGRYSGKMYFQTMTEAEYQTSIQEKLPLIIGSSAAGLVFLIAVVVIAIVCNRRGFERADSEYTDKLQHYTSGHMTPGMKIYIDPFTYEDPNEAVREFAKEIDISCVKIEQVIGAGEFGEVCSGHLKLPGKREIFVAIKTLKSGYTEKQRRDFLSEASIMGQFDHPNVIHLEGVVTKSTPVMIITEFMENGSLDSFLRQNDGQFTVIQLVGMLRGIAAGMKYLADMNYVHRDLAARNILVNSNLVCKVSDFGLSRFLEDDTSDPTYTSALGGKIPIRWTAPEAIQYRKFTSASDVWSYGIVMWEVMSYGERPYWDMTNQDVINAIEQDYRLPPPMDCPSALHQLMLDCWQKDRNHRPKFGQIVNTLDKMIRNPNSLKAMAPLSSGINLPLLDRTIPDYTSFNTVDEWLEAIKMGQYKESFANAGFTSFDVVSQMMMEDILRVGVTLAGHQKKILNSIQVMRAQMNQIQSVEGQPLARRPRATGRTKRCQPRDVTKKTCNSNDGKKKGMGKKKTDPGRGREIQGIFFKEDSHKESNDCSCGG

[3] = target: T2, Ephrin type-B receptor 2 (Homo sapiens); conditions: at 10 µM
[4] = target: T3, Ephrin type-B receptor 3 (Homo sapiens) (UniProt P54753); conditions: at 1 µM
T3 sequence (whole entry): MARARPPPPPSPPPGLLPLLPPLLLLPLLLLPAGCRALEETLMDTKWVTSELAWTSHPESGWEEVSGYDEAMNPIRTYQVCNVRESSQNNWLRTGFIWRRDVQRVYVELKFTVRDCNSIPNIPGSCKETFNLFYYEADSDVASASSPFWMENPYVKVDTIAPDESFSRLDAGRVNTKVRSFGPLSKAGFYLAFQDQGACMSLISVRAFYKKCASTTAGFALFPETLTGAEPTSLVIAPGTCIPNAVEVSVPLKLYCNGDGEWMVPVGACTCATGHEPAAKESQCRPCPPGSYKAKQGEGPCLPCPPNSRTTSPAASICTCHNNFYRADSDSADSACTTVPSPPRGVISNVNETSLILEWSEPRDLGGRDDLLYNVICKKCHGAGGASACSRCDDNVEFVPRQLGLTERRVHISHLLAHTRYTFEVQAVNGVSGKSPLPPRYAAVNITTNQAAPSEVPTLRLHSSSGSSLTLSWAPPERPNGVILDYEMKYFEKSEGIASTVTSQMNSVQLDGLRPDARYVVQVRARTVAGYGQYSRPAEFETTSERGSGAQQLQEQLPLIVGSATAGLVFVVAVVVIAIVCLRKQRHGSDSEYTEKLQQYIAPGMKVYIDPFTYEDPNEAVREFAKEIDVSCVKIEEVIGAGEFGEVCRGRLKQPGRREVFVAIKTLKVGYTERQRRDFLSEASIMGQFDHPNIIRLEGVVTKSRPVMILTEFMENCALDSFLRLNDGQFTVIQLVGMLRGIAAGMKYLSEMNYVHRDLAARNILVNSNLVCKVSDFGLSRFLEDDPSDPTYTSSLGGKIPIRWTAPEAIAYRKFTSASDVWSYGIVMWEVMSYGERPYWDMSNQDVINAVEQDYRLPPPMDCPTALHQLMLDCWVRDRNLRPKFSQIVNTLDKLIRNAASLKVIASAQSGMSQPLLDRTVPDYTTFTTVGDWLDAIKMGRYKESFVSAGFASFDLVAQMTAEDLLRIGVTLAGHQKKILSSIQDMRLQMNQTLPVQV

[5] = target: T3, Ephrin type-B receptor 3 (Homo sapiens); conditions: at 10 µM
[6] = target: T4, Ephrin type-B receptor 4 (Homo sapiens) (UniProt P54760); conditions: at 1 µM
T4 sequence (whole entry): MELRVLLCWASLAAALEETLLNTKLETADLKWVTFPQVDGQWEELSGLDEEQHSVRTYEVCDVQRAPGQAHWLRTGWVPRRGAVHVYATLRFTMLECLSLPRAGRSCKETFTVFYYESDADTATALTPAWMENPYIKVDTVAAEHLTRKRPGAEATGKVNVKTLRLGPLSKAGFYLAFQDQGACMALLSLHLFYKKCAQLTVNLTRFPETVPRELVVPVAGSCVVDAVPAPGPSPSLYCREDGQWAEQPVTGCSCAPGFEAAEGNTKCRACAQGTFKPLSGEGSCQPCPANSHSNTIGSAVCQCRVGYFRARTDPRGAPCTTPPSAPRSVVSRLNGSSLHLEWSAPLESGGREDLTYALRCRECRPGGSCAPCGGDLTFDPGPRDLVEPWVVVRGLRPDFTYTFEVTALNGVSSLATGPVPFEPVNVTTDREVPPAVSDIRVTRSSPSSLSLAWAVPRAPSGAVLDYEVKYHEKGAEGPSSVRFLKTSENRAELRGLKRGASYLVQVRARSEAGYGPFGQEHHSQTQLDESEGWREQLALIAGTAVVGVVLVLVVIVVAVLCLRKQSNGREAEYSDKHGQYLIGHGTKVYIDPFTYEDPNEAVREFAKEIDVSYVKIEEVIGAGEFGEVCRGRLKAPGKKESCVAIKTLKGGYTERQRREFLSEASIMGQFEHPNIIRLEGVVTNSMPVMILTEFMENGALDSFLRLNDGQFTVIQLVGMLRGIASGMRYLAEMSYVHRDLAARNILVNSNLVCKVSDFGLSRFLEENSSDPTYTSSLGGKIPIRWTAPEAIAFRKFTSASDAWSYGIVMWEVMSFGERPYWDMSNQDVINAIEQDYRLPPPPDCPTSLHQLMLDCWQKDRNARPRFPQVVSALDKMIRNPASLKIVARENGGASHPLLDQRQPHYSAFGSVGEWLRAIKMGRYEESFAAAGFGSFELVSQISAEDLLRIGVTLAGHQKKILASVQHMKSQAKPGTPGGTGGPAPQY

[7] = target: T4, Ephrin type-B receptor 4 (Homo sapiens); conditions: at 10 µM
[8] = target: Receptor tyrosine-protein kinase erbB-4 (Homo sapiens) (UniProt Q15303); conditions: at 1 µM
[9] = target: Receptor tyrosine-protein kinase erbB-4 (Homo sapiens) (UniProt Q15303); conditions: at 10 µM
[10] = target: Focal adhesion kinase 1 (Homo sapiens) (UniProt Q05397); conditions: at 1 µM
[11] = target: Focal adhesion kinase 1 (Homo sapiens) (UniProt Q05397); conditions: at 10 µM
[12] = target: Fibroblast growth factor receptor 1 (Homo sapiens) (UniProt P11362); conditions: at 1 µM
[13] = target: Fibroblast growth factor receptor 1 (Homo sapiens) (UniProt P11362); conditions: at 10 µM
[14] = target: Fibroblast growth factor receptor 2 (Homo sapiens) (UniProt P21802); conditions: at 1 µM
[15] = target: Fibroblast growth factor receptor 2 (Homo sapiens) (UniProt P21802); conditions: at 10 µM
[16] = target: Fibroblast growth factor receptor 3 (Homo sapiens) (UniProt P22607); conditions: at 1 µM
[17] = target: Fibroblast growth factor receptor 3 (Homo sapiens) (UniProt P22607); conditions: at 10 µM
[18] = target: Fibroblast growth factor receptor 4 (Homo sapiens) (UniProt P22455); conditions: at 1 µM
[19] = target: Fibroblast growth factor receptor 4 (Homo sapiens) (UniProt P22455); conditions: at 10 µM
[20] = target: Tyrosine-protein kinase Fer (Homo sapiens) (UniProt P16591); conditions: at 1 µM
Chain of Tyrosine-protein kinase Fer (Homo sapiens) (P16591 whole entry, looked up): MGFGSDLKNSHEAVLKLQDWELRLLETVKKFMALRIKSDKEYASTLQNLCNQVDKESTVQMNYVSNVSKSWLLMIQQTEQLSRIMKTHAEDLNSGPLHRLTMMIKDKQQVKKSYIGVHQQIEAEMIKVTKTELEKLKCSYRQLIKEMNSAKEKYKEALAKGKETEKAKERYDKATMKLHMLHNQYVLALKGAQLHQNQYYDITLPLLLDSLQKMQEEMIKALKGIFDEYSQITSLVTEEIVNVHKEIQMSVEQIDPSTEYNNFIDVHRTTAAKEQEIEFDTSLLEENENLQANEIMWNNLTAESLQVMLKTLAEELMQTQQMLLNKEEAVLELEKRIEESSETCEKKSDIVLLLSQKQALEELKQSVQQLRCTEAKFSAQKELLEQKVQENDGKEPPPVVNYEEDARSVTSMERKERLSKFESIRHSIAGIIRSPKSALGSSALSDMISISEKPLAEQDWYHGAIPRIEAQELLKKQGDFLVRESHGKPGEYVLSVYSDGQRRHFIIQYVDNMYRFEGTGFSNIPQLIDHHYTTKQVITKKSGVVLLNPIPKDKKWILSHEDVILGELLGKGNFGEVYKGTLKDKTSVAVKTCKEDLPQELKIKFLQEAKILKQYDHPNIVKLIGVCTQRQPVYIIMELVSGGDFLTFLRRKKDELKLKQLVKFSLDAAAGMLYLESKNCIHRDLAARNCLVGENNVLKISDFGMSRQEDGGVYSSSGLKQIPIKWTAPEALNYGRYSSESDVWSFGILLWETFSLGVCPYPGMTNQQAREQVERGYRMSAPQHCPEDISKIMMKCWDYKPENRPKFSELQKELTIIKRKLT

Chain of Receptor tyrosine-protein kinase erbB-4 (Homo sapiens) (Q15303 whole entry): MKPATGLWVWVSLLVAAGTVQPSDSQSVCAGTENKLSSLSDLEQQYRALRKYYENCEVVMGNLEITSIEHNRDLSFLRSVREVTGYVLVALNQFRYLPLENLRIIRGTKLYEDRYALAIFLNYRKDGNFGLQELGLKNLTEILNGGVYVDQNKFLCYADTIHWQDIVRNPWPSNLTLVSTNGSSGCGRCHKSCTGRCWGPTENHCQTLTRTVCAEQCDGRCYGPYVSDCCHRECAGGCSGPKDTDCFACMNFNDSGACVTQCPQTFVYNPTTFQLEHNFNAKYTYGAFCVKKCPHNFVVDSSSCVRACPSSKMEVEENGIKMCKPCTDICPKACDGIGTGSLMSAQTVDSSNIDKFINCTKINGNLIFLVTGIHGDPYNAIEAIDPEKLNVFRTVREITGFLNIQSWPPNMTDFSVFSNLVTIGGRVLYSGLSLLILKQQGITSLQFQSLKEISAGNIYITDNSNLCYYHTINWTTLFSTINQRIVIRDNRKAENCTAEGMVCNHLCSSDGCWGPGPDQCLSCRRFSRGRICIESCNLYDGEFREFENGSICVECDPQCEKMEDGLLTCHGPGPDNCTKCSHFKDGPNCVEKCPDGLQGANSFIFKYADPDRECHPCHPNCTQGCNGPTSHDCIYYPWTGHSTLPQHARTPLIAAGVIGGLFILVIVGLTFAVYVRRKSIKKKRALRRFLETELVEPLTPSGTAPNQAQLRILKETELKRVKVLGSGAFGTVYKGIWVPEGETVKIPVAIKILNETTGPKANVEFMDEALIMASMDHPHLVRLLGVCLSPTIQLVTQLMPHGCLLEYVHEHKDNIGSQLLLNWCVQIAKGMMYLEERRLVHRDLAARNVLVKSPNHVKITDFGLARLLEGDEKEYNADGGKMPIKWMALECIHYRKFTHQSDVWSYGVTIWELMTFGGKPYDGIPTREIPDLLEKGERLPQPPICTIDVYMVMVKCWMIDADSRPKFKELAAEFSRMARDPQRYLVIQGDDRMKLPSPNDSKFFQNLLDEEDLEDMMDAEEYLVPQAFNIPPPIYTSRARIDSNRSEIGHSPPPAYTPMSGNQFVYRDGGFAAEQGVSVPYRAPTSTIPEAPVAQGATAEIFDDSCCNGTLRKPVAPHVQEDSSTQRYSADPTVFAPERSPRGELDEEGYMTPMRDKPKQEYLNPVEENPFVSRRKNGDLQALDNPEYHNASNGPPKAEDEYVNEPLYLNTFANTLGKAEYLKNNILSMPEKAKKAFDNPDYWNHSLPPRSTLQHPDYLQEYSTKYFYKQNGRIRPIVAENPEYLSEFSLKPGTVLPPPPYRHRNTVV
Chain of Fibroblast growth factor receptor 1 (Homo sapiens) (P11362 22-822 limits assumed): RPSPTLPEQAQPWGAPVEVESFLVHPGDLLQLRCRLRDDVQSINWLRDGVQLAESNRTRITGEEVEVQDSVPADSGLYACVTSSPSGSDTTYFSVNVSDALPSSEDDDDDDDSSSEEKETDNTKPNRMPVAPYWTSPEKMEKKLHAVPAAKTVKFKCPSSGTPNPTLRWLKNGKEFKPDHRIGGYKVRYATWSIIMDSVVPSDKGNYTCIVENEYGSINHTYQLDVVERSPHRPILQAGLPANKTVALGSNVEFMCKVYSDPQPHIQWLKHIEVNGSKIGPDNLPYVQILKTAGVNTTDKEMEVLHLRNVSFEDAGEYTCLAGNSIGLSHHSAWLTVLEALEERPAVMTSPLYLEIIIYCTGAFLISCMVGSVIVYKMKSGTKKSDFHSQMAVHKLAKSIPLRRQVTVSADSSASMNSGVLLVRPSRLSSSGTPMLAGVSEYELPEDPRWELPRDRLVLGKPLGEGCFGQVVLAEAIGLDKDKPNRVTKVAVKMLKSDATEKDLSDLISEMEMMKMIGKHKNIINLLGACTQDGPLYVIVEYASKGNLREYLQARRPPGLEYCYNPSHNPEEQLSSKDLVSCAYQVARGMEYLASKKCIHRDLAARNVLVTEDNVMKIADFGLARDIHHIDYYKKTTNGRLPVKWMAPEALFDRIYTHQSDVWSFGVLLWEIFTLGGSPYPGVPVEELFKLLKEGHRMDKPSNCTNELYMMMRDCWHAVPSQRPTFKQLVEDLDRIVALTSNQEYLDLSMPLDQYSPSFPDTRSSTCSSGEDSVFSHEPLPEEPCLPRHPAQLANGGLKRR
Chain of Fibroblast growth factor receptor 4 (Homo sapiens) (P22455 22-802 limits assumed): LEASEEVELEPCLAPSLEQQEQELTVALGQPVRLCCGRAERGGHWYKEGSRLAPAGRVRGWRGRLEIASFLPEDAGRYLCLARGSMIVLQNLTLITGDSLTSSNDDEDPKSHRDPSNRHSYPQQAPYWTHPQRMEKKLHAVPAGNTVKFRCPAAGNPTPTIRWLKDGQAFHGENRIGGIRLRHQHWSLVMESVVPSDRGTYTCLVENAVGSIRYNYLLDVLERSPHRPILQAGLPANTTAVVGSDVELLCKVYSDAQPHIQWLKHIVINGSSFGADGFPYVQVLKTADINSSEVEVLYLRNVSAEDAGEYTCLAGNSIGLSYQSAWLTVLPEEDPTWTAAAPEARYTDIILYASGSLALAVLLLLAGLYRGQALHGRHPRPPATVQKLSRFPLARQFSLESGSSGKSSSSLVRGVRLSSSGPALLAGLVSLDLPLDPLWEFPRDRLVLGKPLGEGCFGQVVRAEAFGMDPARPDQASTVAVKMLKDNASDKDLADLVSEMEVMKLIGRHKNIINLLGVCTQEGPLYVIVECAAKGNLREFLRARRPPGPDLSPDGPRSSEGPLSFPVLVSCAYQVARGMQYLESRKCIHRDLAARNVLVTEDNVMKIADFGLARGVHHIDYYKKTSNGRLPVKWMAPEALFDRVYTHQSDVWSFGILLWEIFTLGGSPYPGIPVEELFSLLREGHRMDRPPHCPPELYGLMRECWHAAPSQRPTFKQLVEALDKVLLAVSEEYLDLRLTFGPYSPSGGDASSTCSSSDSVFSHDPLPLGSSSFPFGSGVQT
Chain of Fibroblast growth factor receptor 3 (Homo sapiens) (P22607 23-806 limits assumed): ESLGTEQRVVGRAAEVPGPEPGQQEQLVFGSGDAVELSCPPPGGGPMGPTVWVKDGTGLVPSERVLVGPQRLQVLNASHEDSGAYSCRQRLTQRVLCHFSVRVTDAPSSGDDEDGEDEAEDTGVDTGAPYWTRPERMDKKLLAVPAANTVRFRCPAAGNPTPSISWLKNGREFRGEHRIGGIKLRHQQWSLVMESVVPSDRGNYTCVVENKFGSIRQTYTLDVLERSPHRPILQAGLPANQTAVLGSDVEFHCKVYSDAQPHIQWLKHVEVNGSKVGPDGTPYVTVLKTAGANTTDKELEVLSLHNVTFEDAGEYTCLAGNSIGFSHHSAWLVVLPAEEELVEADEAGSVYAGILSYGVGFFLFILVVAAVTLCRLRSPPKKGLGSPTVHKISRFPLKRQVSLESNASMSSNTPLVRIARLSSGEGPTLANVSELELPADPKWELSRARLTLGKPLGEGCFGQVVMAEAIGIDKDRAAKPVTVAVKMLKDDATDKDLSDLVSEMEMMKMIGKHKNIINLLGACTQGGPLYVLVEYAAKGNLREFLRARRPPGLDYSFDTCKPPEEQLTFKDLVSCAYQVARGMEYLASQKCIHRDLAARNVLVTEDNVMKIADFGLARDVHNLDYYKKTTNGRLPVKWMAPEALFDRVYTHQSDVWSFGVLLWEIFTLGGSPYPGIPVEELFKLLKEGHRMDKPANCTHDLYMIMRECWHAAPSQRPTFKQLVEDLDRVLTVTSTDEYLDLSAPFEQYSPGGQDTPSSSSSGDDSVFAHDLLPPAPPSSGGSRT

Structure (SMILES) | residual activity [1] | residual activity [2] | residual activity [3] | residual activity [4] | residual activity [5] | residual activity [6] | residual activity [7] | residual activity [8] | residual activity [9] | residual activity [10] | residual activity [11] | residual activity [12] | residual activity [13] | residual activity [14] | residual activity [15] | residual activity [16] | residual activity [17] | residual activity [18] | residual activity [19] | residual activity [20]
O=c1cc(-c2cccc3c2Sc2ccccc2S3)oc(N2CCOCC2)c1 | 92% | 112% | 126% | 119% (inactive) | 121% | 113% | 118% | 105% | 92% | 109% | 116% | 120% | 95% | 106% | 81% | 112% | 84% | 104% | 88% | 115%
Nc1cccc(-c2cc3c(Oc4cccc(O)c4)ncnc3[nH]2)c1 | -1% | 4% | -1% | 105% (inactive) | 90% | 2% | -3% | 71% | 19% | 87% | 42% | 2% | 0% | 21% | 2% | 53% | 9% | 72% | 22% | 58%
CN(C)c1ccc(/C=C2\C(=O)Nc3ccccc32)cc1 | 80% | 112% | 130% | 108% (inactive) | 123% | 97% | 121% | 115% | 82% | 82% | 62% | 61% | 10% | 94% | 38% | 89% | 64% | 122% | 110% | 109%
Cc1nc(-c2ccccc2)c(-c2ccncc2)o1 | 55% | 36% | 31% | 126% (inactive) | 107% | 105% | 79% | 118% | 110% | 111% | 98% | 120% | 83% | 86% | 74% | 121% | 114% | 109% | 99% | 101%
O=C1NC(=O)c2cc(Nc3ccc(F)cc3)c(Nc3ccc(F)cc3)cc21 | 60% | 105% | 69% | 100% (inactive) | 105% | 95% | 56% | 87% | 35% | 137% | 89% | 85% | 135% | 101% | 82% | 114% | 103% | 142% | 93% | 109%
O=Nc1c(-c2c(O)[nH]c3ccccc23)[nH]c2ccccc12 | 13% | 91% | 13% | 105% (inactive) | 103% | 67% | 13% | 107% | 99% | 39% | 2% | 3% | -1% | 22% | 2% | 20% | 2% | 100% | 45% | 70%
Oc1ccc(Nc2nc(-c3ccc(Cl)cc3)cs2)cc1 | 78% | 108% | 109% | 88% (inactive) | 95% | 109% | 92% | 132% | 128% | 108% | 94% | 128% | 86% | 119% | 93% | 132% | 137% | 125% | 118% | 94%

— ChEMBL document CHEMBL2218924, “A broad activity screen in support of a chemogenomic map for kinase signalling research and drug discovery” (Biochem J, 2013)
